Assay outcomes: PubChem BioAssay, National Center for Advancing Translational Sciences (NCATS)
Hits are enriched below; roughly 14% of the tested compounds scored in any of these assays.
Sm TGR block = qHTS Assay for the Inhibitors of Schistosoma Mansoni Peroxiredoxins; purified TGR, DTNB reduction, TNB absorbance 405 nm; Potency, µM (top dose mostly 114 µM), for inactives: at the highest dose activity change, negative = inhibition, actives largely listed as inhibitors; actives 3% (n = 360,000); also: potency is read from the fitted curve at half-maximal effect; nearly all actives have a fitted effect of over 60% in size
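TGR 20 nM + NADPH 100 uM (dispensed conc.), cpd preinc 15 min RT; start with NADPH (500 uM addition) then DTNB (15 mM addition). Kinetic TNB absorbance, 405 nm filter. Four-parameter Hill fit across titration.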
Pf growth 96h = Primary qHTS for delayed death inhibitors of the malarial parasite plastid, 96 hour incubation. P. falciparum luciferase reporter growth, 96 h. Potency, µM (series often up to 28.7 µM), for inactives: top-dose activity change, negative = inhibition, most hits filed as inhibitors. actives 6.9% (n = 320,000); also: potency is read from the fitted curve at half-maximal effect
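Two parasite generations (96 h, 37 C, 5% CO2) of compound exposure in infected erythrocytes (0.05% parasitemia, 2% hematocrit). Luciferase-reporter P. falciparum; decreased luminescence indicates inhibited growth, aimed at apicoplast-acting delayed death.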
Pf growth 48h = Primary qHTS for delayed death inhibitors of the malarial parasite plastid, 48 hour incubation | P. falciparum luciferase growth in erythrocytes, 48 h | Potency, µM (titrated, usually from 28.7 µM), for inactives: at the highest dose activity change, negative = inhibition, most hits filed as inhibitors | actives 5.9% (n = 310,000) | AID 504832, 2011; also: potency is read from the fitted curve at half-maximal effect
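Compounds are pin-transferred into medium, infected erythrocytes (2% hematocrit, 0.1% parasitemia final) are added, and plates sit one parasite generation at 37 C in 5% CO2. Detection reagent is then added and luminescence measured.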
Giardia FBPA inh = qHTS Assay for Inhibitors of Fructose-1,6-bisphosphate Aldolase from Giardia Lamblia | purified Giardia FBPA | A8B2U2 | AID 2451, 2010 | Potency, µM (doses to about 59.6 µM), for the others: at the top dose activity, negative = inhibition, usual class: inhibitors | actives 0.71% (n = 290,000); also: potency is read from the fitted curve at half-maximal effect; nearly all actives have a fitted effect of over 55% in size
Target sequence (A8B2U2 whole entry, looked up): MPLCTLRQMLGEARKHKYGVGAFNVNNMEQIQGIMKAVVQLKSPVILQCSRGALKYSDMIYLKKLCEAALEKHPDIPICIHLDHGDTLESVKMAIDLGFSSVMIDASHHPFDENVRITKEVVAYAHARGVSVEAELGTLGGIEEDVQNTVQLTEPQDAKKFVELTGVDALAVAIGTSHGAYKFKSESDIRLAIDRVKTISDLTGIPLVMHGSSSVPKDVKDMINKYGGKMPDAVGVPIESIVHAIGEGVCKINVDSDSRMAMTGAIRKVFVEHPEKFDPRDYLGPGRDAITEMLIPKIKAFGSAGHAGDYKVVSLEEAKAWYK
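Giardia FBPA (40 nM reagent) was preincubated 10 min at RT with compound (up to 57.5 uM final), then substrate plus GAPDH/TPI/NAD/arsenate coupling system with diaphorase/resazurin was added; resorufin fluorescence (525/598 nm) was read after 20 min.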
HCMV inh = qHTS Assay for inhibitors of the human cytomegalovirus (HCMV). HFF cells, HCMV-luciferase reporter, 72 h; active compounds read low. activity change, negative = inhibition, % at 57.5 µM. actives 4.5% (n = 410,000). AID 1259415, 2018; in the data active = activity change below about -60%; inconclusive = no clear call, values can overlap the other calls; inactive = above about -39%
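Inhibition of viral replication was scored as loss of reporter luminescence in HFFs infected with HCMV-luciferase (MOI 1 PFU/cell) for 72 h; compounds tested at 2 doses, normalized to buffer and Salinomycin controls.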
An asterisk follows results filed as active; ? = inconclusive; / = not tested or not shown; ! = not confirmed by another sample; [ ] = another dose, or the depositor's remark. Unless noted, calls follow the shape of the dose curve; as a rule, active = well fitted curve in the direction sought with a large enough effect; inconclusive = small, poorly fitted or top-dose-only effect, or another doubt; inactive = no such curve, though single readings can be large; an effect the other way counts as inactive or inconclusive. % is scaled to controls: 0 for no effect and ±100 for the full control effect.

SMILES	Sm TGR block	Pf growth 96h	Pf growth 48h	Giardia FBPA inh	HCMV inh
CC(=O)Nc1ccc(NC(=O)COc2cccc3ccccc23)cc1	/	/	/	/	23
COc1ccc(Nc2ccc(OC)cc2)cc1	40µM*	?	?	?	31
CC(=O)N1c2ccc(S(=O)(=O)N3CCC(C(=O)N4CCN(c5ccc(Cl)cc5)CC4)CC3)cc2CC1C (centres undefined)	7%	?	?	/	-74*
COCc1cc(=O)[nH]c(Nc2nc(C)c3ccccc3n2)n1	-6%	0%	/	-8%	-102*
Cc1cccc(NC(=O)c2snc3c(=O)[nH]cnc23)c1	2%	6.6µM*	11%	0%	/
COc1ccc(CCNC(=O)c2ccc3c(c2)CCN3S(C)(=O)=O)cc1	4%	/	/	/	1
NC(=S)Nn1c(CCC(=O)O)ccc1-c1ccccc1	2%	?	13%	1%	-26
CCSc1nnc(NC(=O)C(C)(C(F)(F)F)C(F)(F)F)s1	-20%	?	3%	-4%	-66*
Cc1ccc(S(=O)(=O)N(C)c2ccccc2)cc1	3%	/	3%	-13%	-24
COc1ccc(/C=N/NC(=O)CN(c2ccc(OC)cc2)S(=O)(=O)c2ccccc2)cc1	1%	?	?	-2%	-16
Cc1ccccc1Nc1nc(N)nc(CSc2nnc(-c3ccccc3)n2C)n1	-4%	13µM*	?	-3%	?
CC(C)CNC(=O)COC(=O)c1ccc2c(c1)C(=O)N(Cc1ccco1)C2=O	-1%	12%	19%	7%	-31
CC(=O)Nc1ccc2nc(NS(=O)(=O)c3ccc(C)cc3)sc2c1	7%	78%	12%	21%	?
CN(C)c1ccc(C(=O)Nc2ccc(-c3nc4ccccc4o3)cc2)cc1	7%	/	/	/	-7
COc1ccc(-c2oc3cc(OC)ccc3c(=O)c2O)cc1	/	/	/	7%	/
COC(=O)Cn1c(C(=O)N2CCCC2)cc2c1C[C@H]1CN(C(=O)c3ccccc3)[C@@](Cc3ccc(OC)cc3)(C(=O)OC)[C@@H]21	/	/	/	/	-20
CCOc1ccc(N(C)S(=O)(=O)c2ccc3c(c2)C(C)(C)C(=O)N3C)cc1	3%	/	/	/	1
CC(C)(C)c1ccc(CC(=O)N2CCC2(C)C(=O)Nc2ccc3[nH]ncc3c2)cc1 (centres undefined)	/	/	/	/	-86*
Clc1ccc(CSc2nnc(-c3cccnc3)n2Cc2ccco2)c(Cl)c1	14µM*	?	0%	9%	?
Cc1c([N+](=O)[O-])cnc(Sc2ccccc2)c1[N+](=O)[O-]	/	/	/	/	-99*
CCOC(=O)C1CCCN(C(=O)c2cc3c(Cl)nc4ccccc4c3s2)C1 (centres undefined)	-3%	/	/	/	-77*
N#Cc1ccc(C23CC4(C2)[C@H](CN(CC2CCCCC2)[C@@H]4c2ccccc2)C3c2ccc(C(F)(F)F)cc2)cc1 (some centres undefined)	-26%	?	10µM*	5%	48
CC12CCC(C1)C(C)(C)C2=O (centres undefined)	/	-8%	5%	/	/
CC(=O)c1cccc(NC(=O)N2CCCC2C(=O)NCc2ccc3c(c2)OCO3)c1 (centres undefined)	0%	13µM*	?	3%	26
COCCn1c(SCC(=O)NC2CCCCC2)nnc1-c1ccco1	9%	-2%	4%	3%	-33
SMILES	Sm TGR block	Pf growth 96h	Pf growth 48h	Giardia FBPA inh	HCMV inh
CCOC(=S)SCC(=O)Nc1nc(-c2ccccc2)cs1	-20%	?	?	-7%	-73*
COC(=O)c1cccc(NC(=O)NC23CC4CC(CC(C4)C2)C3)c1	6%	?	/	-14%	20
Cc1nc2ccccn2c1C(=O)N=Nc1c(O)[nH]c2ccccc12	-3%	?	-22%	6%	51
Cn1cccc1Cc1nnc(SCC(=O)Nc2ccc3c(c2)OCO3)n1CCc1ccccc1	-15%	?	?	-5%	-3
COc1ccc(/C=C/C2=CCN(C)CC2)cc1	32µM*	205%	27%	-17%	15
COc1ccc(CC2S/C(=C(\C#N)C(=O)NCc3ccco3)N(c3ccc(C)cc3)C2=O)cc1 (centres undefined)	1%	/	?	-2%	10
O=C1c2ccccc2C(c2nnnn2-c2ccc3c(c2)OCCO3)N1C1CC1 (centres undefined)	/	/	/	/	-9
Cc1cc(=O)[nH]c(N/N=C/c2ccccc2Cl)n1	6%	?	15%	-8%	66
CCn1cc(C(=O)NCCCN(C)c2ccccc2)c(=O)c2cc(S(=O)(=O)N(C)C)ccc21	-20%	15µM*	?	-7%	-9
CCOC(=O)C1=C(C)N(c2ccc(OC)cc2)C(=O)/C1=C\c1ccc(O)c(OCC)c1	4.5µM*	-20%	?	?	-24
C#CCOCCOCCOCCNc1nc(N2CCN(C(=O)CCCCCCCCCCNC(=O)[C@@H](CCC(=O)O)n3cc(CCCCCN)nn3)CC2)nc(N2CCN(C(=O)CCCCCCCCCCNC(=O)[C@@H](CCC(=O)O)n3cc(CCCCCN)nn3)CC2)n1	?	?	2.9µM*	/	?
O=c1[nH][nH]c(=O)c2c1[nH]c(=S)n2Cc1ccccc1	/	/	/	/	17
CC(=O)N1CCC2(CCN(Cc3ccncc3)CC2)CC1	/	/	/	2%	/
O=C(c1ccc(S(=O)(=O)Cc2ccccc2Cl)c([N+](=O)[O-])c1)N1CCN(c2ccccn2)CC1	7.9µM*	13µM*	?	-9%	-97*
COC(=O)N1CCC2(CCCN(c3ncccn3)C2)CC1	/	/	/	0%	/
Cc1ccc(/C=C2\SC(=S)N(CCCC(=O)NNC(=O)c3ccccc3O)C2=O)cc1	12%	?	?	11%	-93*
Cc1ccc(OCC(=O)c2cc(C)n(Cc3cccs3)c2C)c([N+](=O)[O-])n1	/	-5%	-4%	1%	-94*
O=C(Nc1cccc(C(=O)N2CCCC2)c1)C1CCCCC1	/	/	/	/	-16
COc1cccc(C(=O)Nc2cc3c(cc2C(C)=O)OCCO3)c1	-1%	10µM*	40%	-3%	74
CC(C)(C)OC(=O)NCCCC[C@H](NC(=O)c1[nH]cnc1C(=O)N[C@@H](Cc1ccccc1)C(=O)OC(C)(C)C)C(=O)OC(C)(C)C	14%	3.7µM*	2.9µM*	-21%	?
CC(C)(C)c1nnc(N/N=C/c2ccccc2)n(N)c1=O	8%	1%	-2%	0%	-8
Cc1nnc(Nc2ccc3c(c2)OCO3)c2ccccc12	-35%	?	82%	-25%	-91*
Cc1ccc(-c2nnn3c2nc(NCC(C)c2ccccc2)c2ccccc23)cc1 (centres undefined)	-17%	/	/	/	?
